Laboratory results taken from PMC4552634, “A New Set of Chemical Starting Points with Plasmodium falciparum Transmission-Blocking Potential for Antimalarial Drug Discovery” (PLoS ONE, 2015).
In all, about 13,000 compounds went through this assay and about 3,200 (25%) showed an effect of 50% or more. The list shows a part of the results.

What follows are molecules tested on P. falciparum stage V gametocytes. Conditions: 48 h, 5 µM; inhibitor.
Parameters: BacTiter-Glo ATP luminescence viability of purified stage V gametocytes in 384-well plates, per cent inhibition versus DMSO

SMILES | % Inhibition [%]
O=C(c1cc(C(=O)NC2CCCCC2)c(=O)n(C2CCCCC2)c1)c1cc(F)ccc1O [TCMDC-124525] | 20.48
O=C(NCc1cccc(CN2CCOCC2)c1)c1cc(Br)cc(N2CCN(c3ccncc3)CC2)c1 [TCMDC-135152] | 69.44
CN1CCCN(Cc2ccc(-c3ccc(NC(=O)c4cccc(C#N)c4)cc3)cc2)CC1 [TCMDC-132594] | -1.455
O=C(/C=C/c1ccc(Cl)c(Cl)c1)NCCCCCN1CCC(NC(=O)NC2CCCC2)CC1 [TCMDC-135699] | -68.94
CN(Cc1ccccc1)C1CCN(CCc2c[nH]c3ccc(F)cc23)CC1 [TCMDC-131970] | 10.21
O=C(N[C@@H](Cc1ccccc1)C(=O)NCCN1CCCCC1)c1ccc(O)c(-c2ccc(Cl)c(Cl)c2)c1 [TCMDC-140859] | 10.94
Cc1cccc2nc(-c3ccc(-c4ccc(CNCC5CCCO5)cc4)s3)[nH]c12.O=C(O)C(F)(F)F (stereo not drawn) [TCMDC-133101] | 42.96
O=C(Nc1cccc(CN2CCCN(Cc3ccsc3)CC2)c1)c1cc2ccccc2s1 [TCMDC-134612] | -54.77
COc1ccc(-c2ccc(NC(=O)c3cccc(Cl)c3)cc2)cc1CN1CCN(C)CC1 [TCMDC-132526] | 82.79
C[C@H](Cc1ccc(OCCCCCCOc2ccccc2)cc1)NC[C@@H](O)c1cc(Br)no1 [TCMDC-131567] | 65.38
NC1CCN(c2nc(NCCCc3ccc(O)cc3)nc(NCc3ccccc3-c3ccc(C(F)(F)F)cc3)n2)CC1 [TCMDC-133395] | 21.49
CCCNCc1ccc(-c2ccc(CN(Cc3ccc4c(c3)OCO4)C(=O)[C@H]3CCCO3)cc2)nc1 [TCMDC-141531] | 105.6
O=C(N[C@@H](Cc1ccccc1)[C@H](O)CNCCC(F)(F)F)c1cccc(CCC2CC2)c1 [TCMDC-136611] | -3.968
COc1cc(-n2cnc3cc(-c4ccc(Cl)cc4)sc3c2=O)ccc1OCCN1CCC(c2cccc(NC(C)=O)c2)CC1 [TCMDC-138930] | 71.5
CC1CN(Cc2cccc(F)c2)CCN1c1ccc(NC(=O)c2cccs2)cc1 (stereo not drawn) [TCMDC-135009] | 3.6
N#CCCN1CCN(Cc2cccc(-c3ccc(-c4nc5ccc(F)cc5[nH]4)cc3)c2)CC1 [TCMDC-133860] | -16.76
CN(C)c1cc(N/N=C/c2cc(Cl)ccc2O)nc(N(C)C)n1 [TCMDC-125812] | -69.18
O=c1cc(NCCCNCc2cc(F)cc(C(F)(F)F)c2)[nH]c2ccccc12 [TCMDC-139726] | 25.21
Cc1[nH]c2ccc(-c3ccc(N(C)C)cc3)cc2c(=O)c1Cl [TCMDC-136188] | 61.07
CS(=O)(=O)c1ccc2c(c1)CCN(CCC1CCC(NC(=O)C(=Cc3cccc(C#N)c3)c3ccc(-c4ccccc4)cc3)CC1)CC2 (stereo not drawn) [TCMDC-141427] | 78.58
CCC/C=C/c1c(CNCCCNc2cc(=O)c3ccccc3[nH]2)sc(CC)c1Br [TCMDC-140971] | 58.98
O=C(COc1cccc([N+](=O)[O-])c1)Nc1ccc(-c2nc3ccccc3[nH]2)cc1 [TCMDC-123683] | 43.84
CN1CCC(NC(=O)c2cc(Oc3ccc4c(c3)CCN4C(=O)Nc3cccc(C(F)(F)F)c3)ccn2)CC1 [TCMDC-141751] | 51.02

SMILES | % Inhibition [%]
Cc1[nH]c2ccc([N+](=O)[O-])cc2c1C1=CCN(C)CC1 [TCMDC-139186] | -16.2
Cn1ccnc1-c1nc2ccccn2c1NCC(=O)Nc1ccccc1N1CCCCC1 [TCMDC-133801] | -70.89
CCCC(C)Nc1nc(C)cc(NCCC(=O)Nc2ccccc2)n1 (stereo not drawn) [TCMDC-134763] | 23.15
O=C(Nc1ccc(-c2nc3ccccc3[nH]2)cc1)c1ccc(Cl)s1 [TCMDC-123725] | -15.63
CC1SC(=S)NC1C(=O)O (stereo not drawn) [TCMDC-131380] | 9.711
OC[C@H]1CCCN1CC#Cc1cc2c(Nc3ccc(OCc4cccc(F)c4)c(Cl)c3)ncnc2s1 [TCMDC-138787] | -22.43
Cc1ccc2c(=O)cc(CCc3cccc(F)c3F)n(CC(=O)N(Cc3ccc(-c4ccc(C(F)(F)F)cc4)cc3)C3CCN(C(C)C)CC3)c2n1 [TCMDC-141318] | 122.6
O=C(Nc1ccc(-c2csc(-c3nc4ccccc4[nH]3)c2)cc1)Nc1ccc(Cl)c(Cl)c1 [TCMDC-133271] | -42.33
CCCCCCNCc1c(O)ccc2c(CNCCCCCC)c(O)ccc12 [TCMDC-137592] | -1.678
O=C(Nc1cccc(C(F)(F)F)c1)c1ccc(S(=O)(=O)NCC2CCCN2CC2CCCCC2)cc1 (stereo not drawn) [TCMDC-133689] | -36.87
c1ccc(CN2CCc3cc4nccc(N5CCNCC5)c4cc32)cc1 [TCMDC-140118] | -20.01
NC(=O)C1CCN(Cc2ccc(-c3cccc(-c4nc5ccc(F)cc5[nH]4)c3)cc2)CC1 [TCMDC-132689] | -35.18
O=C(Nc1cccc(CN2CCCN(Cc3ccc4c(c3)OCO4)CC2)c1)c1cc2ccccc2s1 [TCMDC-141865] | 83.34
O=C(Nc1nc(-c2ccccn2)cs1)c1ccc(S(=O)(=O)N2CCc3ccccc32)cc1 [TCMDC-125432] | 10.03
Cc1cc(N(C)CCCN2CCCCC2)nc(Nc2ccc(Cl)cc2)n1 [TCMDC-137485] | 86.59
CC1(C)N=C(N)N=C(N)N1c1ccc(I)cc1 [TCMDC-124271] | 5.763
COc1cccc(CCc2ccc(O)c3c2C[C@H]2C[C@H]4[C@H](N(C)C)C(=O)C(C(N)=O)=C(O)[C@@]4(O)C(=O)C2=C3O)c1 [TCMDC-138636] | 7.419
COc1cccc(C(=O)NC(NC(=S)Nc2ccc(OC)cc2[N+](=O)[O-])C(Cl)(Cl)Cl)c1 (stereo not drawn) [TCMDC-124141] | 23.91
CCCO[C@H](C(=O)OC)[C@@H](CC1Cc2ccccc2C1)C(=O)NCCC1=CCCCC1 [TCMDC-140419] | -16.75
Cc1c(-c2cccc(Br)c2)[nH]c2nc(N)nc(N)c12 [TCMDC-137836] | -91.89
COc1ccc2nccc([C@@H](O)CN3CCC(NCc4ccc5scnc5c4)CC3)c2c1 [TCMDC-141081] | 9.68
CN1CCN(c2ccnc3ccc(NC(=O)Cc4ccc5ccccc5c4)cc23)CC1 [TCMDC-139351] | 4.671
CN(C(=O)c1ccccc1)C1c2cc(C#N)ccc2OC(C)(C)C1O (stereo not drawn) [TCMDC-131573] | -17.79

SMILES | % Inhibition [%]
c1ccc(COc2ccc(C3CCCCC3)cc2)nc1 [TCMDC-131330] | 8.048
O=C(Cc1cnc[nH]1)Nc1ccc(-c2ccc(-c3nc4ccc(F)cc4[nH]3)cc2)cc1 [TCMDC-136781] | -5.638
CO/C(=C\C=C\c1cc2cc(Cl)c(Cl)cc2[nH]1)C(=O)N[C@H]1CN2CCC1CC2 [TCMDC-139095] | -57.18
Cc1ccc(/C=C2/SC(=Nc3ccccc3)NC2=O)c(C)c1 [TCMDC-124428] | 45.43
O=C(NCc1ccc(F)cc1)c1cnc(N2CCN(c3ccncc3)CC2)c(Cl)c1 [TCMDC-134627] | -0.3882
Cc1cc2[nH]c(-c3ccc(C(=O)NCCCN4CCN(c5cccc(Cl)c5)CC4)cc3)nc2cc1Cl [TCMDC-140027] | -17.26
COC(=O)CCCOc1cc(Cc2cnc(N)nc2N)cc(OC)c1OC [TCMDC-137557] | 8.428
c1ccc(CNCc2ccc(-c3cccc(-c4nc5ccccc5[nH]4)c3)cc2)cc1 [TCMDC-132545] | 18.29
CCOc1cc(C(C)C)ccc1C1CCN(CCCCNC(=O)c2ccc(NC(=O)c3ccc(Cl)cc3)cc2)CC1 [TCMDC-138385] | 20.72
O=c1cc(NCCCNCc2cccc(Oc3ccccc3)c2)[nH]c2ccccc12 [TCMDC-139309] | 31.54
CN1CCC(NCc2cccc(-c3ccc(S(=O)(=O)NCCN4CCCC4)s3)c2)CC1 [TCMDC-132218] | 98.17
CC(=O)Nc1ccc(CN2Cc3ccc(NC(=O)Nc4ccc(Oc5ccccc5)cc4)cc3C2)s1 [TCMDC-141756] | -76.53
Cc1cc(NC2CCN(CC3CCCCC3)C2)nc(Nc2ccc(Cl)cc2)n1 (stereo not drawn) [TCMDC-137018] | 51.98
Cc1ccc(NC(=O)N2CCCN(CCCCCNC(=O)/C=C/c3ccc(Cl)c(Cl)c3)CC2)cc1C [TCMDC-135747] | -47.01
CCC1(C)N=C(N)N=C(N)N1c1ccc(Cl)cc1 (stereo not drawn) [TCMDC-132039] | 4.957
O=C(c1ccc(-c2ccc(Cl)cc2)o1)N1CCc2cc3nccc(N4CCN5CCC[C@H]5C4)c3cc21 [TCMDC-140116] | 93.89
COc1ccc(OCC(=O)Nc2cc(-c3nc4ccccc4[nH]3)ccc2Cl)cc1 [TCMDC-125425] | -8.801
CC(=NNC(=S)Nc1ccccc1Cl)c1ccccn1 [TCMDC-124278] | 2.359
c1ccc(C(c2ccccc2)N2CCC(NCc3ccc(OCCCN4CCCCC4)cc3)CC2)cc1 [TCMDC-141783] | 82.14
O=C(Nc1ccc(S(=O)(=O)N2CCCCCC2)cc1)c1cc(-c2ccccc2O)n[nH]1 [TCMDC-125203] | -36.28
Cc1nc(C)n(CC(=O)Nc2cccc(-c3cccc(-c4nc5ccc(C(F)(F)F)cc5[nH]4)c3)c2)n1 [TCMDC-137134] | -7.323
CC(C)Cc1nc(N)nc(N)c1-c1ccc(Cl)cc1 [TCMDC-137932] | 19.17
CN=C(NC)c1cccc(NC(=O)C=Cc2ccc(C=CC(=O)Nc3cccc(C(=NC)NC)c3)cc2)c1 [TCMDC-137213] | 18.83
